Only some compounds are listed: those with a hit (about 2.5% of all), similar ones and a draw of the others.
D2 antag = HTS Assay for Allosteric Antagonists of the Human D2 Dopamine Receptor: Primary Screen for Antagonists; actives 2% (n = 340,000); HEK293 TREx D2 cells, calcium flux, dopamine EC80; D(2) dopamine receptor (Homo sapiens), P14416; inhibition, % at 10 µM; in the data active = inhibition above about 30%; inactive = below that, where a call was filed
Target sequence (P14416 whole entry, looked up): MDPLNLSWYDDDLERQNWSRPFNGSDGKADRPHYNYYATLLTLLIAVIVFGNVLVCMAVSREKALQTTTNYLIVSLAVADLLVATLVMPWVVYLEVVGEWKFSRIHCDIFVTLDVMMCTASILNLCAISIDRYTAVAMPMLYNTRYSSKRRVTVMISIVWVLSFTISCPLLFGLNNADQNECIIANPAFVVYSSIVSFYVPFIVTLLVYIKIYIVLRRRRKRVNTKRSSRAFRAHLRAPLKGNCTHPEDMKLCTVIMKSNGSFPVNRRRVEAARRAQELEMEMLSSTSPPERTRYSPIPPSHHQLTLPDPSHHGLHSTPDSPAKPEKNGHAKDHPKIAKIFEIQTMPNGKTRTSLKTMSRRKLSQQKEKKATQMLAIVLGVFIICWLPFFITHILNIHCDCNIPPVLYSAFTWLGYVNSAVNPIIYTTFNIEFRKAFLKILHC
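Cells plated overnight at 30 C with tetracycline; no-wash calcium dye, 30–90 min RT; 10 s baseline; compound pinned; 180 s read; EC80 dopamine added; another 180 s read.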
D2 ag-1 = Beta-Arrestin HTS for Positive Allosteric Modulators of the Human D2 Dopamine Receptor: Agonists | DiscoveRx PathHunter D2 beta-arrestin, luminescence, 90 min; 100% = 57 uM dopamine signal | actives 0.084% (n = 360,000) | D(2) dopamine receptor (Homo sapiens), P14416 | activation, % (concentration not given with the values); in the data active = activation above about 40%; inconclusive = between about 15% and that limit
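Agonist mode: compounds alone added to overnight-plated D2 PathHunter cells for 90 min at 37 C, with 57 uM final dopamine (EC100) defining full response. Beta-arrestin recruitment detected by chemiluminescent reagent, read after 1 h at ambient temperature.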
D2 ag-2 = HTS Assay for Allosteric Agonists of the Human D2 Dopamine Receptor: Primary Screen for Agonists | AID 485358, 2010 | D(2) dopamine receptor (Homo sapiens), P14416 | activation, % at 2 µM | actives 0.53% (n = 340,000) | HEK293 T-REx D2 cells, calcium flux agonist mode;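 active = activation over 3 SD above normal in the single-dose calcium agonist read, cut at about 30% in these data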
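Agonism is scored from calcium flux in a force-coupled, inducible HEK293 cell line expressing D2, read kinetically for 180 s after compound addition against dopamine controls.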
D2 PAM-1 = Beta-Arrestin HTS for Positive Allosteric Modulators of the Human D2 Dopamine Receptor: Potentiators; D(2) dopamine receptor (Homo sapiens), P14416; DiscoveRx D2 beta-arrestin cells, luminescence, 90 min; 100% = 57 uM dopamine signal; potentiation, % (concentration not given with the values); actives 0.23% (n = 360,000); in the data active = potentiation above about 50%; inconclusive = mostly about 30% to 49%
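PathHunter beta-arrestin assay in DiscoveRx D2 cells. Compounds were added with an EC20 of dopamine (50 nM final) for 90 min at 37 deg C. Luminescence was read 1 h after detection reagent, with 57 uM dopamine as the EC100 control.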
Anesthetic bind = qHTS Assay for Identification of Novel General Anesthetics | AID 485281, 2010 | apoferritin/1-aminoanthracene competitive binding, fluorescence | Ferritin light chain (Equus caballus), P02791 | actives 0.074% (n = 350,000) | Potency, µM (series often up to 77.5 µM), usual class: inhibitors; active = well fitted inhibition curve with a large enough effect; inconclusive = small, poorly fitted or top-dose-only effect; inactive = no such curve, though single readings can be large or run the other way; also: nearly all actives have a fitted effect of over 20% in size
Target sequence (P02791 2-175 limits assumed): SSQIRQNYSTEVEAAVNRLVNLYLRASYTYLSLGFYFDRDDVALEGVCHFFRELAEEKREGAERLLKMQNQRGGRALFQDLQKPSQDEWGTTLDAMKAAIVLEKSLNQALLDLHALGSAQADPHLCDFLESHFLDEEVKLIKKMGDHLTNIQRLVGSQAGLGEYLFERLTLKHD
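In PBS, apoferritin at 10 uM is loaded with 1-AMA from a 50% saturated solution. After 10 min of compound exposure at ambient temperature, reduced 535 nm fluorescence indicates probe displacement.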
D2 PAM-2 = HTS Assay for Positive Allosteric Modulators of the Human D2 Dopamine Receptor: Primary Screen for Potentiators; potentiation, % at 10 µM; actives 0.34% (n = 340,000); D(2) dopamine receptor (Homo sapiens), P14416; HEK293 T-REx D2, calcium flux, EC20 dopamine potentiation; AID 485347, 2010;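 active = potentiation over 3 SD above the plate norm, cut at about 30% in these data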
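Potentiation of an EC20 dopamine calcium response is measured in a force-coupled, tetracycline-inducible Hek293 Trex D2 line. Compound-only kinetic reads over 180 s flag agonists before dopamine addition.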
Large screens that a line does not name were inactive.

COc1ccc(NC(=O)C2C3C=CC(C3)C2C(=O)NCc2ccco2)c(OC)c1 (stereo unspecified)	none
Cc1cc(-c2cc(C(=O)NC3CCCC3)on2)nc(NCC2CC2)n1	D2 antag 33.4
COc1ccc(CN2C3CCCC2CC(NC(=O)/C=C/c2ccccc2)C3)cc1 (stereo unspecified)	none
Cc1sc(NC(=O)c2cccs2)c(C(=O)OC(C)C)c1C	D2 antag 31.3
Cn1c2ccccc2c(=O)c2c(=O)n(-c3ccccc3)c(C3CCCCC3)nc21	none
COc1ccc(CNN2CCCCC2C(=O)Nc2ccc(OC)c(OCC(C)C)c2)cc1OC (stereo unspecified)	none
C=C(C)c1cccc(C(C)(C)NC(=O)N2CCN(c3ccccn3)CC2)c1	D2 antag 31
Cc1noc(/C=C/NCc2cccnc2)c1S(=O)(=O)N(C)CC(=O)N1CCc2ccccc21	D2 antag 57.2
O=C(OC(c1ccccc1)c1nccc2ccccc12)c1cc([N+](=O)[O-])cc([N+](=O)[O-])c1 (stereo unspecified)	D2 ag-1 inconclusive, D2 PAM-1 81, Anesthetic bind inconclusive
O=S(=O)(c1cc(Cl)ccc1Cl)N1CCNCC1	none
Cc1occc1C(=O)N/N=C/C=C/c1ccccc1[N+](=O)[O-]	D2 antag 37.6, Anesthetic bind inconclusive
C/C(CCc1ccccc1)=N\NC(=S)NCCc1ccccc1	D2 PAM-2 31
COc1cc(C(=O)NCCOc2ccccc2)c(Br)c(OC)c1OC	none
COc1ccc(N2C(=O)CCC2=O)cc1	D2 antag 34
COc1ccccc1N1CCN(CC(=O)Nc2ccc(Cl)c(C(F)(F)F)c2)CC1	D2 antag 81
Cc1cc([N+](=O)[O-])cnc1NC(C)c1ccccc1 (stereo unspecified)	Anesthetic bind 8.91µM
CCC1CCCCN1C(=O)N[C@@H](CCSC)C(=O)OC (stereo partly specified)	D2 antag 37
COc1cccc(NS(=O)(=O)c2ccc3[nH]cc(C(=O)NC4CC4)c(=O)c3c2)c1	none (no result: D2 PAM-2)
CC1(C)CC(n2c(NCCO)nc3c(c2=O)C2(CCCC2)Cc2ccccc2-3)CCO1 (stereo unspecified)	D2 PAM-2 34.2
CCC1(NC(C)=O)CC2CC1CC2NC(C)=O (stereo unspecified)	D2 antag 38.5
O=C(N/N=C/c1ccc(O)cc1)c1csc2ccccc12	D2 antag 32.0
CCN1CCC[C@H]1CNC(=O)c1c(O)c(Cl)cc(Cl)c1OC	D2 antag 76.0
CCOc1ccc(C(N)=O)cc1OC	D2 PAM-2 58.4
Nc1cc(=O)[nH]c(SCC(=O)Nc2ccc3c(c2)CCC3)n1	none
Cc1ccc(OCCN2CCN(CC(O)Cn3c4ccccc4c4ccccc43)CC2)cc1 (stereo unspecified)	D2 antag 63, D2 ag-2 63 (no result: D2 ag-1, D2 PAM-1)
COc1cc2c(cc1OC)-c1nnnn1C(C)(C)C2	none
CCSc1nnc(NC(=O)c2c(-c3ccccc3Cl)noc2C)s1	D2 antag 109
CCCn1c(C2CCCN2c2nc(C)cs2)nc2cc(Cl)c(Cl)cc21 (stereo unspecified)	Anesthetic bind inconclusive
Cc1nc2ccccc2n1CC(O)COC1CCCCC1 (stereo unspecified)	D2 antag 31.6
O=C(c1ccc2c(c1)[nH]c(=S)n1c3ccccc3nc21)N1CCN(c2ncccn2)CC1	none
CC(C)C(=O)n1nc(-c2cccnc2)nc1NCc1ccc(F)cc1	D2 PAM-2 45.8
Cc1ccc(CCN=c2c([N+](=O)[O-])nn(-c3ccccc3)n2O)cc1	D2 ag-1 inconclusive, D2 PAM-1 67.3, Anesthetic bind inconclusive
O=C(Nc1ccccc1-c1ccccc1)NC1CC2CCCC(C1)N2CCc1ccccc1 (stereo unspecified)	none
O=C(c1ccc(S(=O)(=O)Nc2ccccc2Cl)cc1)N1CCCC1	none (no result: D2 antag, D2 ag-2, Anesthetic bind, D2 PAM-2)
Cc1ccc(CO/N=C\Cc2snc(Sc3ncc(C(F)(F)F)cc3Cl)c2C#N)cc1	D2 antag 33.5, Anesthetic bind inconclusive
CCO[C@@H]1OC(C(N)=O)=C[C@H](C(C)(C)C)[C@H]1CCCO	none (no result: D2 antag, D2 ag-2, Anesthetic bind, D2 PAM-2)
COc1ccc(OC)c(-c2csc(NC(=O)Cc3ccc(F)cc3)n2)c1	none
COc1ccc(NC(=O)c2ccc3c(c2)C(=O)N(CC2CCCO2)C3=O)c(OC)c1 (stereo unspecified)	D2 PAM-2 37
Clc1ccccc1Cn1nnc2c(N3CCCC3)ncnc21	none
Cc1cc(NC(=O)c2cccc(Oc3ccccc3)c2)n[nH]1	D2 PAM-2 73.8
CCOC(=O)C1(CC2CC2)CCN(Cc2ccc3cccc(F)c3n2)CC1	D2 antag 65.2
CC(=O)c1cccc(S(=O)(=O)N2CCC(C(=O)OC3CCOC3=O)CC2)c1 (stereo unspecified)	D2 antag 43.4 (no result: Anesthetic bind)
CCc1ccc(C2CC(c3ccccc3)Nc3nc(N)nn32)cc1 (stereo unspecified)	none
CC(C)[C@H]1COCCS(=O)(=O)N1Cc1ccccc1	none (no result: D2 antag, D2 ag-2, Anesthetic bind, D2 PAM-2)
Cc1oc(-c2cccc(Cl)c2)nc1CSc1nc2c(c(=O)[nH]1)CCC2	none
O=C(CCCN1CC=C(n2c(=O)[nH]c3ccccc32)CC1)c1ccc(F)cc1	D2 antag 81.3
Cc1cc(C)c(NC(=O)c2ccc(CN3CCc4ccccc4C3)cc2)c(C)c1	D2 antag 52
COc1cc(/C=C2\S/C(=N/S(=O)(=O)Cc3ccccc3)NC2=O)c([N+](=O)[O-])cc1OC	none (no result: D2 antag, D2 ag-2)
Cc1nc(-c2cccc(S(=O)(=O)N3CCC(C)CC3)c2)cs1	none
COCCSc1nnc(NC(=O)c2ccc([N+](=O)[O-])cc2)s1	none (no result: D2 antag, D2 ag-2)
CSCCC(NC(=O)COc1ccccc1)C(=O)N1CC(C)CC(C)C1 (stereo unspecified)	none (no result: Anesthetic bind)
COc1ccccc1N1CCN(C(CNS(=O)(=O)c2cccs2)c2cccnc2)CC1 (stereo unspecified)	none
O=C(Nc1nc2c(s1)CN(Cc1ccccc1)CC2)c1cccc(S(=O)(=O)N2CCc3ccccc32)c1	D2 antag 40.8
CC1Cc2cc(/C(O)=C3/C(=O)C(=O)N(CCCn4ccnc4)C3c3ccc(F)cc3)ccc2O1 (stereo unspecified)	D2 antag 44.2
O=C1C(Cc2ccccc2)Nc2ncnc(N3CCOCC3)c2N1Cc1ccccc1 (stereo unspecified)	none (no result: D2 antag, D2 ag-2, Anesthetic bind, D2 PAM-2)
NC(=S)N/N=C/c1cccc(/C=N/NC(N)=S)c1	none

Source: PubChem
